# Data from ChEMBL document CHEMBL1961873, “Compounds: GSK PKIS; Assays: Nanosyn kinase panel” (2012).
# Legend:
# [1] = molecular target: T1, 3-phosphoinositide-dependent protein kinase 1 (Homo sapiens) (UniProt O15530); conditions: at 0.1 µM;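 note: values are mean inhibition of PDK1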
# T1 sequence (whole entry): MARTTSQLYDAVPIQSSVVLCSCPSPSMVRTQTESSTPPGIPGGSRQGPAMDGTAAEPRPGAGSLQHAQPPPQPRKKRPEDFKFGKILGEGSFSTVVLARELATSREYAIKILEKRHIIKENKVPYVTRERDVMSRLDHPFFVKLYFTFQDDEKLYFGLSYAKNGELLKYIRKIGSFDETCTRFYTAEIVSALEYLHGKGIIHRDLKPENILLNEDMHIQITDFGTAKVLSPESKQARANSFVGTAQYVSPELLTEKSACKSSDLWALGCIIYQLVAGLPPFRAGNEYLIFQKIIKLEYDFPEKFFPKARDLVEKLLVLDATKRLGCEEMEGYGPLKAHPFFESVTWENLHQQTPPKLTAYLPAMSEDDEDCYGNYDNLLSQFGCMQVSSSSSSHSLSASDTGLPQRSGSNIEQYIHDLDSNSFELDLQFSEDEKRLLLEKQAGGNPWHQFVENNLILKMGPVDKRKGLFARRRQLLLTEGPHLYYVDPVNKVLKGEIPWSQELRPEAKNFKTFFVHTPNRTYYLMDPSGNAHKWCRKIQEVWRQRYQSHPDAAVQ
# [2] = molecular target: cAMP-dependent protein kinase catalytic subunit alpha (Homo sapiens) (UniProt P17612); conditions: at 0.1 µM
# [3] = molecular target: cAMP-dependent protein kinase catalytic subunit alpha (Homo sapiens) (UniProt P17612); conditions: at 1 µM
# [4] = molecular target: Protein kinase C alpha type (Homo sapiens) (UniProt P17252); conditions: at 0.1 µM
# [5] = molecular target: Protein kinase C alpha type (Homo sapiens) (UniProt P17252); conditions: at 1 µM
# [6] = molecular target: Protein kinase C beta type (Homo sapiens) (UniProt P05771); conditions: at 0.1 µM
# Chain of Protein kinase C beta type (Homo sapiens) (P05771 2-671 limits assumed): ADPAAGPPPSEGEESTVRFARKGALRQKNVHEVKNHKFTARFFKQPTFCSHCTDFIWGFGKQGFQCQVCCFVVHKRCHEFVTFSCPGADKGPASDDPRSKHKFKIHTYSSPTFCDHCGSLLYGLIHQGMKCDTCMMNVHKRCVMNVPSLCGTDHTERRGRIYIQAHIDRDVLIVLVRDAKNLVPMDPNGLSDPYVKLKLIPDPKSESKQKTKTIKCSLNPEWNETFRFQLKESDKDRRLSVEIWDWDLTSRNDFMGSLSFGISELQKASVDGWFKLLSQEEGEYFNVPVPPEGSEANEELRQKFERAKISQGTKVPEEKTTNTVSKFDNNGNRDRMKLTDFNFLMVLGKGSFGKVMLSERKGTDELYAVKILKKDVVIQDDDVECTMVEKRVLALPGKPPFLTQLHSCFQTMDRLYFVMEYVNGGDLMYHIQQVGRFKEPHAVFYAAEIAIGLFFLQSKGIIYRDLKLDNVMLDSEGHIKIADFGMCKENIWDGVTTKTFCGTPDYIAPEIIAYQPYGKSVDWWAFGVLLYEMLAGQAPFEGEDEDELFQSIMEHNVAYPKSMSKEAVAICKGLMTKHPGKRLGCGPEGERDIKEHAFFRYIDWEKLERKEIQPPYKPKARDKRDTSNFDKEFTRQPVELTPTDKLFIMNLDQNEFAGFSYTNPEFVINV
# [7] = molecular target: Protein kinase C beta type (Homo sapiens) (UniProt P05771); conditions: at 1 µM
# [8] = molecular target: Protein kinase C eta type (Homo sapiens) (UniProt P24723); conditions: at 0.1 µM
# Chain of Protein kinase C eta type (Homo sapiens) (P24723 whole entry): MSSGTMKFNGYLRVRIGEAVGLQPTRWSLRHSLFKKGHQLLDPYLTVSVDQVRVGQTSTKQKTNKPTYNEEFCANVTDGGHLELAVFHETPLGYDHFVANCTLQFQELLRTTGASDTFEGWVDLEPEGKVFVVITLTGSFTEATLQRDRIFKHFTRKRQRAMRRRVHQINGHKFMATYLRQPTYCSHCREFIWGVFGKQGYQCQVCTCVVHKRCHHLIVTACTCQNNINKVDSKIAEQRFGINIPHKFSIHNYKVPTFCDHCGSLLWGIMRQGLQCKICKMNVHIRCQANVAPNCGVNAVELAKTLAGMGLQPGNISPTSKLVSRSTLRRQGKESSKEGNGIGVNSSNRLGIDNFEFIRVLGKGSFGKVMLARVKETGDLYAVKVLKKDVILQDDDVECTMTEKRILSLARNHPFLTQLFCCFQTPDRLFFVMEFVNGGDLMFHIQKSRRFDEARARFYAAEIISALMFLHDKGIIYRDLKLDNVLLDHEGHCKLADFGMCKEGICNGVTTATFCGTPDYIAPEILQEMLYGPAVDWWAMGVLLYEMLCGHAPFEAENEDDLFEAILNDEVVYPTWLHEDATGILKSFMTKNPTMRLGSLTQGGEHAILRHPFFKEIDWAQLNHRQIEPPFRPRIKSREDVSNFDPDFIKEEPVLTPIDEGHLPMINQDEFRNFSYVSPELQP
# [9] = molecular target: Protein kinase C eta type (Homo sapiens) (UniProt P24723); conditions: at 1 µM
# [10] = molecular target: Protein kinase C gamma type (Homo sapiens) (UniProt P05129); conditions: at 0.1 µM
# [11] = molecular target: Protein kinase C gamma type (Homo sapiens) (UniProt P05129); conditions: at 1 µM
# [12] = molecular target: T2, Protein kinase C iota type (Homo sapiens) (UniProt P41743); conditions: at 0.1 µM
# T2 sequence (whole entry): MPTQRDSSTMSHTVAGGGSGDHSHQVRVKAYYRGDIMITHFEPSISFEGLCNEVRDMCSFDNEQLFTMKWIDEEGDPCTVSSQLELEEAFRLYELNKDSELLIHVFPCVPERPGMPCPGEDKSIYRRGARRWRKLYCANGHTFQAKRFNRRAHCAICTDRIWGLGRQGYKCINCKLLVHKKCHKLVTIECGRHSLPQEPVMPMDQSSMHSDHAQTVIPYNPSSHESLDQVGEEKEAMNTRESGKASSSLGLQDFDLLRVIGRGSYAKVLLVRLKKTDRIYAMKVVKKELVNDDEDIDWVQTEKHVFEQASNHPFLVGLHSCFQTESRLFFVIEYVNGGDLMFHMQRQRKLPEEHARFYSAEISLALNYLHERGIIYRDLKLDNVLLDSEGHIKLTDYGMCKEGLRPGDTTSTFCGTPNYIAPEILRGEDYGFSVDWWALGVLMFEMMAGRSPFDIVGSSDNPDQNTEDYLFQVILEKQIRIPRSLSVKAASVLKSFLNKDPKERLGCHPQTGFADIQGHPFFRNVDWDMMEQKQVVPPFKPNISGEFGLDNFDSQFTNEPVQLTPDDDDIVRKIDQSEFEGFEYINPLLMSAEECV
# [13] = molecular target: T2, Protein kinase C iota type (Homo sapiens); conditions: at 1 µM
# [14] = molecular target: Protein kinase C theta type (Homo sapiens) (UniProt Q04759); conditions: at 0.1 µM
# Chain of Protein kinase C theta type (Homo sapiens) (Q04759 whole entry, looked up): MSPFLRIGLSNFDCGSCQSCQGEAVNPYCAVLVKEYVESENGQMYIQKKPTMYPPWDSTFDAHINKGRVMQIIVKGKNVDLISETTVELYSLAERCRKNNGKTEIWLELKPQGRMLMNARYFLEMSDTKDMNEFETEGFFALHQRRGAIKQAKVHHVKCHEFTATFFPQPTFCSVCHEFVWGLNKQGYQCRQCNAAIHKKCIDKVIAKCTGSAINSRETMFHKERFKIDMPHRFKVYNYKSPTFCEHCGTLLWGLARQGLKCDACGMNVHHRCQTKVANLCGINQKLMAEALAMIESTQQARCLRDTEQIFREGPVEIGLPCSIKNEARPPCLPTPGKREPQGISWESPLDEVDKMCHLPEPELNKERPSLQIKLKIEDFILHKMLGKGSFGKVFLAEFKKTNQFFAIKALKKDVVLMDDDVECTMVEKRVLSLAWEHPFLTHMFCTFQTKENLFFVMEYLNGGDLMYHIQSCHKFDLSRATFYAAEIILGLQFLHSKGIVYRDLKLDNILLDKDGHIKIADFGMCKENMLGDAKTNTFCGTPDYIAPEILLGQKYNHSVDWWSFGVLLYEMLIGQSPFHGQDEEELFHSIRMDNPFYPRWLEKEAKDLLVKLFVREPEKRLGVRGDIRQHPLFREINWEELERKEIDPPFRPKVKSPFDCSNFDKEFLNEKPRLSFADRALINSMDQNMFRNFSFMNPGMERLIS
# [15] = molecular target: Protein kinase C theta type (Homo sapiens) (UniProt Q04759); conditions: at 1 µM
# [16] = molecular target: Protein kinase C beta type (Homo sapiens) (UniProt P05771); conditions: at 0.1 µM; remark: listed apart in the source
# [17] = molecular target: Protein kinase C beta type (Homo sapiens) (UniProt P05771); conditions: at 1 µM; remark: listed apart in the source
# [18] = molecular target: T3, Serine/threonine-protein kinase D1 (Homo sapiens) (UniProt Q15139); conditions: at 0.1 µM
# T3 sequence (whole entry): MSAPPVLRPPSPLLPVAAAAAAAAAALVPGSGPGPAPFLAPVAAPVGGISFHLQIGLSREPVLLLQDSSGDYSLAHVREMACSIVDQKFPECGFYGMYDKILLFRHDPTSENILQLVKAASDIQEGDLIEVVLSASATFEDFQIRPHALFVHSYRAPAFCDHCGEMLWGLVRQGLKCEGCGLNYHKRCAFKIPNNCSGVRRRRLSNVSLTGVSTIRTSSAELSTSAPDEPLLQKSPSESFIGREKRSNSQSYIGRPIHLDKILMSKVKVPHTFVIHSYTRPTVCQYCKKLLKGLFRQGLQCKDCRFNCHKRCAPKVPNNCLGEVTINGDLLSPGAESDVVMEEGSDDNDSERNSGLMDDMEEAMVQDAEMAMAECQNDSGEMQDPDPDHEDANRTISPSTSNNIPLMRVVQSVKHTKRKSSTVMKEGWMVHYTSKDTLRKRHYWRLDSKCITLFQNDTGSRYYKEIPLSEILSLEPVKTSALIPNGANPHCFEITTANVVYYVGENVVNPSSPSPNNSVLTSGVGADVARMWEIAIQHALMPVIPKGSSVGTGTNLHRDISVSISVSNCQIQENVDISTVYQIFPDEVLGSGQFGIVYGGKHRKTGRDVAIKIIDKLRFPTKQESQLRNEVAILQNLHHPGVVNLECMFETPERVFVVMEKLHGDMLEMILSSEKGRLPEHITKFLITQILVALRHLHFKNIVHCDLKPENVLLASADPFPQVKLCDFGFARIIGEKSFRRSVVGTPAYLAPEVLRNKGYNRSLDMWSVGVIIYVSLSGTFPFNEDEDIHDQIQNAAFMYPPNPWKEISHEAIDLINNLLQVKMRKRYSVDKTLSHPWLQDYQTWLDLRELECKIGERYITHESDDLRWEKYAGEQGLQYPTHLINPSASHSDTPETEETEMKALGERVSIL
# [19] = molecular target: T3, Serine/threonine-protein kinase D1 (Homo sapiens); conditions: at 1 µM
# [20] = molecular target: T4, Serine/threonine-protein kinase D2 (Homo sapiens) (UniProt Q9BZL6); conditions: at 0.1 µM;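 note: reported percent inhibition values are means, part of the GSK PKIS kinase panel screen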
# T4 sequence (whole entry): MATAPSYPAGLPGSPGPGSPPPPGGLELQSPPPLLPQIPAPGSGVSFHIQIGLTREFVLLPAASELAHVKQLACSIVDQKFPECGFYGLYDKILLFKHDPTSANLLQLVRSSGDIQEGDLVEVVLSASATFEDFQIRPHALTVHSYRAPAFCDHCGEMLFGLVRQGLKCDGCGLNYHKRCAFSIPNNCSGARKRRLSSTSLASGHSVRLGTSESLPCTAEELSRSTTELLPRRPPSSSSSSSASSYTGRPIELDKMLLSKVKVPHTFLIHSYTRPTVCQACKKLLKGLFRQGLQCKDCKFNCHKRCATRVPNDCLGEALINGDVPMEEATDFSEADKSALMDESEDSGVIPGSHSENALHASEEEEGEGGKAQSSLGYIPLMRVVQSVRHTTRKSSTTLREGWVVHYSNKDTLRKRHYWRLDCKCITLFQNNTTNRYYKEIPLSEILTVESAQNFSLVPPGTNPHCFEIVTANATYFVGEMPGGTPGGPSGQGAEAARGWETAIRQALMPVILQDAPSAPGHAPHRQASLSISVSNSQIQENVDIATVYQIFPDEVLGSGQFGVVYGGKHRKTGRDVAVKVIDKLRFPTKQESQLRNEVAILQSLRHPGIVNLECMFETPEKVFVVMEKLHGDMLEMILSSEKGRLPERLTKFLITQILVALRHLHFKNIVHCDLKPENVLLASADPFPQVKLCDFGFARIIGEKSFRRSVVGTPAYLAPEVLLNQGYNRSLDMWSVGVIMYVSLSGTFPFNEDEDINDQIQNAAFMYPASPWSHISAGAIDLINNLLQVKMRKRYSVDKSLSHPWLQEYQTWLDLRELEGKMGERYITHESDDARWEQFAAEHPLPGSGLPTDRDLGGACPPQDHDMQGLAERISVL
Structure (SMILES),inhibition [1],inhibition [2],inhibition [3],inhibition [4],inhibition [5],inhibition [6],inhibition [7],inhibition [8],inhibition [9],inhibition [10],inhibition [11],inhibition [12],inhibition [13],inhibition [14],inhibition [15],inhibition [16],inhibition [17],inhibition [18],inhibition [19],inhibition [20]
CC1=C(C(=O)Nc2ccc3[nH]ncc3c2)C(c2ccc(F)cc2)N=C(c2ccc(C(F)(F)F)nc2)N1 (stereo not given),2.62%,3.58%,20.9%,1.25%,2.09%,0.07%,-0.53%,2.89%,2.1%,0.54%,3.28%,1%,1.59%,1.3%,1.01%,4.27%,0.68%,2.04%,3.26%,2.6%
NS(=O)(=O)c1ccc(N/N=C2\C(=O)Nc3cccc(CCc4ccncc4)c32)cc1,6.76%,1.41%,1.07%,0.11%,0.43%,-0.59%,-0.96%,-1.41%,1.16%,-0.97%,-0.16%,0.18%,1.06%,0.33%,-0.34%,-0.03%,0.05%,1.18%,1.94%,0.05%
CS(=O)(=O)Nc1ccc(-c2ccc3c(NC(=O)C4CC4)n[nH]c3c2)cc1,2.46%,1.42%,1.85%,1.17%,1.78%,-0.7%,0.21%,4.05%,1.11%,2.49%,4.43%,0.75%,3.13%,1.56%,-0.36%,1.18%,1.78%,2.7%,4.68%,3.14%
COc1cccc(Nc2nccc(-c3cnn4ncccc34)n2)c1,2.46%,1.16%,6.04%,6.2%,43.4%,0.55%,5.61%,2.46%,7.69%,-1.41%,9.31%,-1.42%,-1.07%,0.2%,4.75%,0.37%,7.43%,4.01%,38.2%,2.78%
NS(=O)(=O)c1cccc(N/C=C2\C(=O)Nc3ccccc32)c1,4.6%,2.79%,1.62%,0.98%,2.84%,-0.22%,2.02%,1.78%,3.72%,0.43%,3.27%,1.82%,2.43%,2.17%,1.6%,1.9%,3.11%,3.72%,11%,3.88%
CN1CCC(n2cnc(-c3ccc(F)cc3)c2-c2ccnc(NCCO)n2)CC1,1.23%,2.28%,4.71%,1.14%,6.57%,0.78%,5.76%,3.08%,2.5%,3.49%,5.6%,1.02%,1.08%,3.59%,5.13%,1.17%,7.68%,5.8%,14.6%,4.75%
CNC(=O)c1ncccc1Nc1nc(Nc2cc3c(cc2OC)CCCN3C(=O)CN(C)C)nc2[nH]ccc12,3.18%,1.72%,2.56%,1.68%,10.7%,1.41%,1.37%,2.78%,1.52%,5.68%,20.5%,1.89%,2.01%,1.94%,5.49%,1.44%,7.12%,5.48%,24.5%,7.16%
Cc1cc(O)cc(C)c1/C=C/c1cncc(C(N)=O)c1,1.65%,1.78%,2.91%,1.24%,1.91%,-0.18%,-2.09%,1.74%,-2.58%,3.81%,2.79%,0.54%,1.6%,1.21%,0.54%,1.28%,1.05%,2.25%,3.69%,2.04%
c1ccc(-c2n[nH]cc2-c2ccnc(-c3ccc(OCCn4ccnc4)cc3)c2)nc1,0.22%,0.39%,4.32%,0.35%,0.47%,0.31%,0.68%,-2.29%,-0.53%,0.17%,2.35%,0.38%,-0.37%,0.23%,0.98%,0.85%,-0.29%,9.5%,56.5%,14.6%
